{"source": "PubChem BioAssay", "note": "Calls of active or inactive are those of the source. The rule behind the calls is not given here.", "data": [{"molecular_target": "Pantothenate synthetase (Mycobacterium tuberculosis (strain ATCC 25618 / H37Rv)) (UniProt P9WIL5)", "sequence (P9WIL5 whole entry, looked up)": "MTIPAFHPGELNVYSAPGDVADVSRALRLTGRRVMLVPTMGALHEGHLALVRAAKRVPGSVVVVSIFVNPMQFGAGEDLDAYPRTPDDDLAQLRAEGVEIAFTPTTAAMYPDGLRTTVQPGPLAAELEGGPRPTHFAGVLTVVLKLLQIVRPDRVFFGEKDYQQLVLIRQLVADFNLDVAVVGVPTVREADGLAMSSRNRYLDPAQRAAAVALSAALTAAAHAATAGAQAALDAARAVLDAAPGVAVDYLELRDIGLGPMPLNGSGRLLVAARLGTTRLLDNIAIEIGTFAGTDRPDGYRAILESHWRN", "experiment": "Recombinant Mtb pantothenate synthetase (PanC) inhibitors, coupled enzyme, confirmatory (AID 375);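 note: 0% = full reaction with vehicle and 100% = no enzyme background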", "conditions": "coupled enzyme assay; at 10 µM, stronger effect = higher value", "values": [{"smiles": "CCOc1ccc(CN2C(=O)c3ccccc3C2C(=O)NCc2cccnc2)cc1", "note": "(stereo not given)", "inhibition": "0% (inactive)"}, {"smiles": "N=c1c(C(=O)NCc2ccc3c(c2)OCO3)cc2c(=O)n3ccccc3nc2n1Cc1cccnc1", "inhibition": "2% (inactive)"}, {"smiles": "CSc1nnc(-c2cnccn2)n1C", "inhibition": "0% (inactive)"}, {"smiles": "Cc1nn(-c2ccc(F)cc2)c2nc(N)c(C#N)c(-c3cccs3)c12", "inhibition": "6% (inactive)"}, {"smiles": "Cc1ccc(S(=O)(=O)N2CCOCC(=O)NCCOCCNC(=O)COCC2)cc1", "inhibition": "0% (inactive)"}, {"smiles": "Cc1n[nH]c(C)c1N1C(=O)c2cccc3cc(Br)cc(c23)C1=O", "inhibition": "6% (inactive)"}, {"smiles": "CN(CC(O)COc1ccc(OCC(O)CN(C)C2CCCCC2)cc1)C1CCCCC1", "note": "(stereo not given)", "inhibition": "4% (inactive)"}, {"smiles": "O=C(CSc1nnnn1-c1ccccc1)Nc1nsc(-c2ccc(Cl)cc2)n1", "inhibition": "0% (inactive)"}, {"smiles": "COc1ccccc1-c1nnc(SCc2ccccn2)n1C", "inhibition": "0% (inactive)"}, {"smiles": "Cc1ccc(S(=O)(=O)Nc2cc(C(=O)O)ccc2N2CCCCC2)cc1", "inhibition": "0% (inactive)"}, {"smiles": "COc1ccc(Cc2noc(-c3ccc(C)cc3)n2)cc1", "inhibition": "0% (inactive)"}, {"smiles": "Cc1nnc(N(Cc2ccco2)C(=O)c2cccc(C#N)c2)s1", "inhibition": "2% (inactive)"}, {"smiles": "CCOCCCNC(=O)C1CCN(C(=O)Nc2ccc(Cl)cc2)CC1", "inhibition": "3% (inactive)"}, {"smiles": "COC(=O)c1ccc(CSc2nnnn2Cc2ccccc2)cc1", "inhibition": "0% (inactive)"}, {"smiles": "O=C(Nc1ccc2c(c1)nc1n2CCSC1)c1ccccc1", "inhibition": "0% (inactive)"}, {"smiles": "CC(=O)c1cc2c(=O)c3cc(C)ccc3oc2nc1C", "inhibition": "0% (inactive)"}, {"smiles": "CCNC(=O)CC1C(=O)N(c2ccc(F)cc2)C(=O)N1CCC(C)C", "note": "(stereo not given)", "inhibition": "0% (inactive)"}, {"smiles": "CC(C)Cn1c(N)c(C(=O)COC(=O)c2cc(-c3ccco3)nc3ccccc23)c(=O)n(C)c1=O", "inhibition": "7% (inactive)"}, {"smiles": "CC1=C(C(=O)OC(C)C)C(C2CC=CCC2)NC(=O)N1", "note": "(stereo not given)", "inhibition": "6% (inactive)"}, {"smiles": "CCc1ccccc1NC(=O)CCc1nc(-c2ccc(C)cc2)no1", "inhibition": "0% (inactive)"}, {"smiles": "CCOC(=O)C(C)Sc1nc2c(cnn2-c2ccc(C)cc2)c(=O)[nH]1", "note": "(stereo not given)", "inhibition": "5% (inactive)"}, {"smiles": "CCc1cn([C@H]2C[C@H](O)[C@@H](CO)O2)c(=O)[nH]c1=O", "inhibition": "0% (inactive)"}, {"smiles": "CCOc1ccc(C(=O)N2CCN(C(=O)c3ccco3)CC2)cc1OCC", "inhibition": "1% (inactive)"}, {"smiles": "O=C(c1ccc(S(=O)(=O)N2CCOCC2)cc1)N(c1ccc(F)cc1)C1C=CS(=O)(=O)C1", "note": "(stereo not given)", "inhibition": "0% (inactive)"}, {"smiles": "CCOc1ccc(-n2c(C)nc3c(cnn3-c3ccc(Cl)cc3)c2=O)cc1", "inhibition": "4% (inactive)"}, {"smiles": "COc1ccc(C(=O)N2CCOCC2)cc1Br", "inhibition": "6% (inactive)"}, {"smiles": "Fc1ccc(C2C3=C(Nc4ncnn42)c2ccccc2OC3c2ccncc2)cc1", "note": "(stereo not given)", "inhibition": "0% (inactive)"}, {"smiles": "CS(=O)(=O)N1CCC(C(=O)NCCC2=CCCCC2)CC1", "inhibition": "6% (inactive)"}, {"smiles": "O=c1cc(-c2ccccc2)[nH]c2nc3ccccc3n12", "inhibition": "0% (inactive)"}, {"smiles": "O=C(NC1CC1)C1CCC(=O)N1C1CCCC1", "note": "(stereo not given)", "inhibition": "4% (inactive)"}, {"smiles": "COc1ccc2cc(CN(CCO)C(=O)c3ccccc3F)c(=O)[nH]c2c1", "inhibition": "5% (inactive)"}, {"smiles": "COc1ccc(NC(=O)c2cc(C(C)C)on2)c(OC)c1", "inhibition": "0% (inactive)"}, {"smiles": "CC1(C)NC(=O)N(CC(O)COc2cccc(F)c2)C1=O", "note": "(stereo not given)", "inhibition": "0% (inactive)"}, {"smiles": "Cn1cc(C(=O)c2ccc(F)cc2)cc1-c1nc2ccccc2n1C", "inhibition": "6% (inactive)"}, {"smiles": "OCCOCCN1CCN(C(c2ccccc2)c2ccc(Cl)cc2)CC1", "note": "(stereo not given)", "inhibition": "1% (inactive)"}, {"smiles": "O=C1NC(Nc2ccccn2)(C(F)(F)F)C(=O)N1c1ccc(F)cc1", "note": "(stereo not given)", "inhibition": "0% (inactive)"}, {"smiles": "Cc1ccc(S(=O)(=O)N2CCN(CCO)CC2)cc1-c1nnc2c3ccccc3c(C)nn12", "inhibition": "0% (inactive)"}, {"smiles": "CCCn1c(N2CCN(CC(=O)Nc3ccc4c(c3)OCCO4)CC2)nc2ccccc21", "inhibition": "6% (inactive)"}, {"smiles": "Cc1c(C=NCCOCc2ccccc2)cnn1C", "inhibition": "0% (inactive)"}, {"smiles": "Cc1oc(C(=O)O)cc1CSCc1cc(C(=O)O)c(C)o1", "inhibition": "2% (inactive)"}]}]}
